These results are taken from ChEMBL document CHEMBL3988442, “University of Dundee, Small-Polar-MMV Screening Library” (2021).

What all share (set-up): scale not given: direction of the effect not stated beside the values
The target in assay [1] is Protein translocase subunit SecA (Escherichia coli (strain K12)) (UniProt P10408). Put plainly: Assay to Identify E. coli SecA ATPase Inhibitors. The class given is functional. To be noted: 30 µM.
The target of assay [2] is T1, Ubiquitin-activating enzyme e1, putative (Leishmania donovani (strain BPK282A1)) (UniProt E9BSI1).
T1 sequence (whole entry): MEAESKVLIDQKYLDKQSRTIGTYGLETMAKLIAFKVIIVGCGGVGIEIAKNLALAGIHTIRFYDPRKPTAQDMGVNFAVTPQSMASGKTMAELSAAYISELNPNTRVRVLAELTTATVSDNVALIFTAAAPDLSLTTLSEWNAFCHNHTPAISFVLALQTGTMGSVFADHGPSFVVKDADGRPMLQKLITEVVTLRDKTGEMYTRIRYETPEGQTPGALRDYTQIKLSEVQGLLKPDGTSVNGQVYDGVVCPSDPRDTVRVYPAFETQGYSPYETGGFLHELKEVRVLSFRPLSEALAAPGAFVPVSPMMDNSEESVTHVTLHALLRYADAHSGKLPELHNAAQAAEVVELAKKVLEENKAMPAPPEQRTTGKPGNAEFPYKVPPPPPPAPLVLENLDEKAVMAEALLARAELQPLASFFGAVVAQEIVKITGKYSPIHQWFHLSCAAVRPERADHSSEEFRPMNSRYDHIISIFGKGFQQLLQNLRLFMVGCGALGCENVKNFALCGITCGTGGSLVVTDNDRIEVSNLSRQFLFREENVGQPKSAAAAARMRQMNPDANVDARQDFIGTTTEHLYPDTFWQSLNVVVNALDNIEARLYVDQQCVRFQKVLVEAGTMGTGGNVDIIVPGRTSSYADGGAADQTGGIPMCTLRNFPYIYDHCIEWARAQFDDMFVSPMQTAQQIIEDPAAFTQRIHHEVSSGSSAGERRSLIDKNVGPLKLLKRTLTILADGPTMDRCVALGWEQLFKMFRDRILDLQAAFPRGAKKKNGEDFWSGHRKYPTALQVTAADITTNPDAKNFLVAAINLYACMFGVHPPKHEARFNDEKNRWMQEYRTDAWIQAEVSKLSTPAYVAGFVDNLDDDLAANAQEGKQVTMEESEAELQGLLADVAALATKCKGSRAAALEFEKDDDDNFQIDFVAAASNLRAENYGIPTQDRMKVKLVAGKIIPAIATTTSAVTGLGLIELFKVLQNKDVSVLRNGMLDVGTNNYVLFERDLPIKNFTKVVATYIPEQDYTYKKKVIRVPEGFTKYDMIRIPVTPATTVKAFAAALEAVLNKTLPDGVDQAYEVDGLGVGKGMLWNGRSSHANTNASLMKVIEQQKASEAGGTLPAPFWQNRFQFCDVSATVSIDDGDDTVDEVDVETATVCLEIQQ
Put plainly: Leishmania donovani Ubiquitin Activating Enzyme (LdE1). It is filed as functional. To be noted: 30 µM.

Assay [3] deals with AMP-activated protein kinase, AMPK (Homo sapiens) (UniProt P54646+O43741+P54619+Q9UGJ0+Q9Y478+Q13131+Q9UGI9). As to the kind of experiment: AMP-dependent Kinase enzyme assay. An in vitro enzyme assay that detects ADP turnover that is directly proportional to AMPK activity. This uses naive AMPK that is activated during the assay with MK-8722. The class given is functional. To be noted: 30 µM.

For assay [4], the target named is Sialic acid-binding Ig-like lectin 9 (Homo sapiens) (UniProt Q9Y336). As to the kind of experiment: Hs-Siglec9 ALPHAscreen SOP 20170721. To be noted: 10 µM. On the technique in general: Bead proximity is the source of the signal in Alpha formats.
Chain of Sialic acid-binding Ig-like lectin 9 (Homo sapiens) (Q9Y336 whole entry): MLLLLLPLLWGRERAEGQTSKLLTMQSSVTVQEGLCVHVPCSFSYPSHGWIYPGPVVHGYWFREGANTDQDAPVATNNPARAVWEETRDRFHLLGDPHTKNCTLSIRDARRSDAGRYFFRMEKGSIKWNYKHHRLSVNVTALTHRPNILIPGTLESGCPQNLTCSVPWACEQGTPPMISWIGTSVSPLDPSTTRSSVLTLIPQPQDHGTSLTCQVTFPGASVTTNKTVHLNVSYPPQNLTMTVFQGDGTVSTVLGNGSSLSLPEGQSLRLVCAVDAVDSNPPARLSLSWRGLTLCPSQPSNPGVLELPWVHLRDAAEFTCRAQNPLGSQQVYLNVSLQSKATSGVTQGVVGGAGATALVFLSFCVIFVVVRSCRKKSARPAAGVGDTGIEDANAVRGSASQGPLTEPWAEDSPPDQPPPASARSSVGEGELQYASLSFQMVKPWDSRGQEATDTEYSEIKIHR
In the next assay the test system is Trypanosoma cruzi. As to the kind of experiment: Trypanosoma cruzi phosphomannomutase and mannose-1-phosphate guanylyltransferase assay. It is filed as functional. To be noted: 10 µM.
The target of assay [5] is T2, Arginase-2, mitochondrial (Homo sapiens) (UniProt P78540).
T2 sequence (whole entry): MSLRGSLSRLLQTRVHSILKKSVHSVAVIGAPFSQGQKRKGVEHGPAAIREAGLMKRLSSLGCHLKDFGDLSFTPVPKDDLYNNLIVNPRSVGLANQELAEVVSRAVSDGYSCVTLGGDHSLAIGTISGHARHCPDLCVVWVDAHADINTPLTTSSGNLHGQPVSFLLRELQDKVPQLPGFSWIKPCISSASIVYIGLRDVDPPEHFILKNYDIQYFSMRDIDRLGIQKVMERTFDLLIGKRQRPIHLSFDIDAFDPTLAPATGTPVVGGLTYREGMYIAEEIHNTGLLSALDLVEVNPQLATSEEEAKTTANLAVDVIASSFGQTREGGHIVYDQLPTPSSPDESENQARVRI
Put plainly: in vitro enzyme assay to detect the production of urea directly proportional to the activity of Arginase II. Also: in the data most compounds retested in dose-response had high values. To be noted: 33.3 µM. The class given is functional.

Assay [6] concerns the target T3, Proteasome subunit beta (Trypanosoma cruzi) (UniProt O96673).
T3 sequence (whole entry): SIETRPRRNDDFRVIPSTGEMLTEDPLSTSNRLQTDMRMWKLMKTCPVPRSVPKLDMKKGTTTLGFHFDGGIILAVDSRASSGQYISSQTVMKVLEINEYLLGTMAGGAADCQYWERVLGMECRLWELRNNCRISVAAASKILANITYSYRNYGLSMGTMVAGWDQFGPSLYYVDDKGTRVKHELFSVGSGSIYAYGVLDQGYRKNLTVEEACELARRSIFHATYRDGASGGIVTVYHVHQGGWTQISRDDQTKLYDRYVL
Put plainly: Trypanosoma cruzi proteasome chymotrypsin-like activity (TcProtChymo) assay. Also: in the data most compounds retested in dose-response had high values. It is filed as functional. Particulars: 9.37 µM.

The species named for another assay is Homo sapiens. Put plainly: To identify inhibition of the IFN signalling (Jak-Stat) pathway via expression of an eGFP reporter gene under the control of an IFN-stimulated response element (ISRE) containing MxA promoter. The class given is functional. To be noted: 30 µM. For orientation: Reporter assays use an easily measured gene product as a stand-in for the process of interest.

In assay [7] the target is T4, Tyrosyl-tRNA synthetase, putative (Trypanosoma cruzi (strain CL Brener)) (UniProt Q4DSP6).
T4 sequence (whole entry): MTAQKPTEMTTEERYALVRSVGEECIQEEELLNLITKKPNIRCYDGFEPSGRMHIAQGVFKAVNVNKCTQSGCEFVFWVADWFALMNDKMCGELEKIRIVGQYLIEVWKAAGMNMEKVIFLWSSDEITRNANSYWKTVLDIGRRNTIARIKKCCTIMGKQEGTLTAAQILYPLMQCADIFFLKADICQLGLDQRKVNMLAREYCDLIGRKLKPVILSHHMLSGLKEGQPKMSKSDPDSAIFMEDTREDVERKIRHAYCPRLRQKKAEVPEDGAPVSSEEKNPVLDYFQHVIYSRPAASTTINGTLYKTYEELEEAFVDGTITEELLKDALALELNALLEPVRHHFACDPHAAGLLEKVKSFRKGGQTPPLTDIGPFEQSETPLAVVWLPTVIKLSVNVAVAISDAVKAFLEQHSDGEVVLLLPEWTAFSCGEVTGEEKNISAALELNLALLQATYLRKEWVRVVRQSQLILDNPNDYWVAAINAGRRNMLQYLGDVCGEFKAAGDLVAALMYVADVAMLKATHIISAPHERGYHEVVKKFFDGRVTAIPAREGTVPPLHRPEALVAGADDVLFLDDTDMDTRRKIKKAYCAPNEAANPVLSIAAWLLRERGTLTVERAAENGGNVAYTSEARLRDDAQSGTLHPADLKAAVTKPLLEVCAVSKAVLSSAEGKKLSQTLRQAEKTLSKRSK
Put plainly: Trypanosoma cruzi tyrosyl tRNA synthetase (TcYRS) _High Tyrosine SOP. Also: in the data most compounds retested in dose-response had high values. The class given is functional. Particulars: 30 µM.

In assay [8] the target is T4, Tyrosyl-tRNA synthetase, putative (Trypanosoma cruzi (strain CL Brener)). Put plainly: Trypanosoma cruzi tyrosyl tRNA synthetase (TcYRS) SOP. The class given is functional. Particulars: 30 µM.
In assay [9] the target is Chromo domain-containing protein 1 (Saccharomyces cerevisiae (strain ATCC 204508 / S288c) (Baker's yeast)) (UniProt P32657). Put plainly: ScCHD-1 Enzyme Inhibition Assay. Also: in the data most compounds retested in dose-response had high values. To be noted: 30 µM. The class given is functional.
Chain of Chromo domain-containing protein 1 (Saccharomyces cerevisiae (strain ATCC 204508 / S288c) (Baker's yeast)) (P32657 whole entry, the tested form may be a part): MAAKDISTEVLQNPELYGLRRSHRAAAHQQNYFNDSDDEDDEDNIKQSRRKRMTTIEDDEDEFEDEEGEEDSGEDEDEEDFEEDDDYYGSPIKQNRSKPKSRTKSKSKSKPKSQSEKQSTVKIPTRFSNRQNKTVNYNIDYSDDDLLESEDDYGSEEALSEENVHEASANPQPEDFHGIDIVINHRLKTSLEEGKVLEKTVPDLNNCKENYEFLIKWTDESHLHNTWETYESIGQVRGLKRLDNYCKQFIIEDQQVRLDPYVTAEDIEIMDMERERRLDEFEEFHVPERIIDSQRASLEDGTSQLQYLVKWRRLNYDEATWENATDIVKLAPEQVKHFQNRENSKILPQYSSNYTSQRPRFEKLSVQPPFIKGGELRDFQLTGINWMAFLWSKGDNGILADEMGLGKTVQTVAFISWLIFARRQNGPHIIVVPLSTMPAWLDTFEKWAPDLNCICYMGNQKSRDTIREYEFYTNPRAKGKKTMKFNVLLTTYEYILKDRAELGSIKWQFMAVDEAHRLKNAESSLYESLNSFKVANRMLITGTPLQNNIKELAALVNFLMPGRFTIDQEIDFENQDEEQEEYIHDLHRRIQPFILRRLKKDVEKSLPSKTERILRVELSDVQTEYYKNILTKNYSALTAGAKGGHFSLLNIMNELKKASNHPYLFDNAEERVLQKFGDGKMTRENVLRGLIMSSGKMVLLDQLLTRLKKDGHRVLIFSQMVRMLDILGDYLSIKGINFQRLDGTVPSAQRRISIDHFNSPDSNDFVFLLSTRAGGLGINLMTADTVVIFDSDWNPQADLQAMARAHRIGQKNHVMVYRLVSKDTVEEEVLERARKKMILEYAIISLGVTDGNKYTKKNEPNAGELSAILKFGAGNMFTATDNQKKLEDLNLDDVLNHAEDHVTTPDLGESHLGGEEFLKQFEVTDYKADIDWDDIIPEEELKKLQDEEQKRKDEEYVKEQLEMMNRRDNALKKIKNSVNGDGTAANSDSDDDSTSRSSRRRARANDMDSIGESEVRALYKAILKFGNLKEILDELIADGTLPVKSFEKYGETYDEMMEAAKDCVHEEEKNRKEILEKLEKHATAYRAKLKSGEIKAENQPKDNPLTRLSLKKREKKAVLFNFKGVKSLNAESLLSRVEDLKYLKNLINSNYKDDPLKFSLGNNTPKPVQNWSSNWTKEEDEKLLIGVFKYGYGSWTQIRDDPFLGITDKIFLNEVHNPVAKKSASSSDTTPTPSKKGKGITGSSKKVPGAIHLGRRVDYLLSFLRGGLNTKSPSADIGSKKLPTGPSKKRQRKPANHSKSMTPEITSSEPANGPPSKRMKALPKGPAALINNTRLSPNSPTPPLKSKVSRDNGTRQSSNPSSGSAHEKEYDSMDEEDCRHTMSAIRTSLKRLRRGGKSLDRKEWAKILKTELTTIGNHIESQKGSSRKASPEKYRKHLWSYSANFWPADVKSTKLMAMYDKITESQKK

The structures appear in SMILES notation. For some of these results: Potency and affinity values are given separately.

Chain of Protein translocase subunit SecA (Escherichia coli (strain K12)) (P10408 whole entry): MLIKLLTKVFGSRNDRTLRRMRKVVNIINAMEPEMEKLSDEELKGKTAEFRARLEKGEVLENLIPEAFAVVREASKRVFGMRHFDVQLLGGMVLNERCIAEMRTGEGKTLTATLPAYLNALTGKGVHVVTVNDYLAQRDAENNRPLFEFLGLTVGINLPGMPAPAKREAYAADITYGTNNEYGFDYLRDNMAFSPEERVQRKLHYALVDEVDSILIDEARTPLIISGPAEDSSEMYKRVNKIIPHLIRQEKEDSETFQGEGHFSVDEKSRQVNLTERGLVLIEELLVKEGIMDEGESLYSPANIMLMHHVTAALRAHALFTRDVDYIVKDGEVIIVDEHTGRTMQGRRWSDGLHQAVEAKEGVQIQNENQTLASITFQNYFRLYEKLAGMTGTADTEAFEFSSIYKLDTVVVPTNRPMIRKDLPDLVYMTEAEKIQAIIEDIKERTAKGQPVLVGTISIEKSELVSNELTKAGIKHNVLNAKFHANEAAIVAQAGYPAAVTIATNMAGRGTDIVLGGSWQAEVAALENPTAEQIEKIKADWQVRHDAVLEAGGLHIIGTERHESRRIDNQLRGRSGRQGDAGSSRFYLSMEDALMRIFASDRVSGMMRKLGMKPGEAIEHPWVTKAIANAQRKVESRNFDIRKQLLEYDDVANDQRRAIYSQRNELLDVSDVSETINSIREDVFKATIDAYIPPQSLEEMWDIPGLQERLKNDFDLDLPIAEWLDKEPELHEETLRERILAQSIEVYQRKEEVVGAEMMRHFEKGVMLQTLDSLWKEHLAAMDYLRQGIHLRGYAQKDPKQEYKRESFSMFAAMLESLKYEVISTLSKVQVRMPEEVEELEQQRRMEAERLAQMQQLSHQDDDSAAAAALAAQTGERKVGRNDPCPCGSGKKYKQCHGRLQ

As for `CNC(=O)C1(CCCc2cccnc2)CCCCN1` (stereo unspecified), the Percent Effect in assay [1] was -1.25%; in assay [2], 23%; in assay [3], 5.4%; in [4], -8.22%; in the assay with Trypanosoma cruzi it was 3.95%; in [5], 0.696%. The Percent Effect was 17.6% in assay [6]; 19% in the assay filed under Homo sapiens; 1.07% in assay [7]; 9.09% in assay [8]; -15.7% in [9].
`Cc1ccc(CNC(=O)NCc2cccnc2N(C)C)s1`: the Percent Effect in [1] is -4.97%; in assay [2], 15.6%; in assay [3] it was 7.34%; in assay [4], 4.07%; in the assay with Trypanosoma cruzi, -4.68%; in assay [5] it was -3.2%. Also, the Percent Effect in assay [6] was 1.35%; in the assay filed under Homo sapiens, 19.1%; in assay [7] it was 8.74%; in assay [8] it was 12.2%; in [9] it was -5.69%.
For the molecule `COc1cc(CNCc2c(C)nn(C)c2N(C)C)ccn1`, the Percent Effect in assay [1] is -2.79%; in [2], 5.41%; in assay [3], -15.9%; in assay [4] it was 8.34%; in the assay with Trypanosoma cruzi it was 4.25%; in [5], -3.61%. Besides, the Percent Effect in [6] was 1.62%; in the assay listed under Homo sapiens, 9.11%; in [7], 4.43%; in [8] it was 18.5%; in [9], -11.1%.
Take `CCCN1CCC(NC(=O)NCCc2nc(CC)c(C)s2)CC1`: the Percent Effect was -5.41% in assay [1]; 5.41% in assay [2]; -6.84% in [3]; 24.7% in [4]; 4.1% in the assay with Trypanosoma cruzi; 33.3% in assay [5]. The Percent Effect in [6] is 8.54%; in the assay listed under Homo sapiens it was -11.4%; in [7] it was 9.9%; in assay [8], 13.4%; in assay [9], -9.25%.
On to `Cc1cc(C)c2c(OCC(=O)NC(C)C)nn(C)c2n1`, for which the Percent Effect in assay [1] is -3.72%; in [2], 10.8%; in [3] it was -1.72%; in [4], 25.4%; in the assay with Trypanosoma cruzi, 7.72%; in [5], 11.4%. Further, the Percent Effect in assay [6] was 6.9%; in the assay filed under Homo sapiens it was 10.7%; in [7], 0.529%; in assay [8] it was 12.2%; in assay [9], -13%.
On to `CCC(O)CN1CCN(C(=O)c2cccn2Cc2ccccc2)CC1` (stereo unspecified), for which the Percent Effect in assay [1] was -7.42%; in assay [2] it was 10.1%; in assay [3], -1.72%; in assay [4], 3.91%; in the assay with Trypanosoma cruzi, -5.95%; in [5] it was -0.38%. The Percent Effect is -3.69% in assay [6]; 20.8% in the assay filed under Homo sapiens; 0.493% in assay [7]; 11.4% in assay [8]; -3.89% in assay [9].
On to `CCc1nc(C2CCCN(C(=O)c3ccc4c(c3)nnn4C)C2)no1` (stereo unspecified), for which the Percent Effect in [1] is -9.33%; in assay [2], 18.2%; in assay [3], -4.8%; in [4], -5.84%; in the assay on Trypanosoma cruzi, 5.19%; in assay [5], -4.42%. Further, the Percent Effect in assay [6] is 14.3%; in the assay listed under Homo sapiens, 5.49%; in assay [7], -10.5%; in assay [8] it was 21.2%; in assay [9], -20.9%.
Turning to `Cc1cc(C)n(CC2CCCN2Cc2c(C)noc2C)n1` (stereo unspecified), the Percent Effect was -2.91% in assay [1]; -2.7% in assay [2]; 33.8% in assay [3]; 8.4% in assay [4]; 6.51% in the assay with Trypanosoma cruzi; -0.802% in [5]. Also, the Percent Effect in assay [6] is 5.59%; in the assay listed under Homo sapiens, 9.49%; in assay [7], 2.46%; in assay [8], 11.1%; in assay [9], -10.7%.
On to `O=C(CN1CCc2cncnc2C1)NCCOc1ccccc1`, for which the Percent Effect in [1] was -4.25%; in [2], 21.1%; in assay [3] it was -16.1%; in assay [4], -13.3%; with Trypanosoma cruzi, -2.33%; in [5], -12.9%. The Percent Effect in assay [6] is 0.592%; in the assay listed under Homo sapiens, 0.604%; in [7] it was 25.1%; in assay [8] it was 25.9%; in [9], -2.98%.
`Cc1cn2c(n1)CCC(NC(=O)CCn1cncn1)C2` (stereo unspecified): the Percent Effect in assay [1] is -8.14%; in assay [2], 5.26%; in [3], -6.54%; in assay [4], -5.36%; in the assay on Trypanosoma cruzi, -3.64%; in assay [5], -2.88%. For the same molecule, the Percent Effect in assay [6] is 10.4%; in the assay filed under Homo sapiens, -0.843%; in assay [7], -1.48%; in assay [8], 1.24%; in assay [9] it was 7.18%.
Consider `O=C1NC2(CCN(C(=O)c3ccccc3)CC2)CC1c1cccnc1` (stereo unspecified), for which the Percent Effect in [1] was -4.51%; in assay [2], -2.74%; in assay [3], -3.55%; in assay [4], 5.92%; in the assay with Trypanosoma cruzi, 9.32%; in assay [5] it was -6.39%. The Percent Effect is 2.65% in assay [6]; -28.6% in the assay filed under Homo sapiens; 6.25% in [7]; 13.6% in [8]; -2.24% in assay [9].
